The list is not random: actives were taken first. Their share in the collection is about 11%.
Luciferase inh – Firefly luciferase inhibition profiling of diverse chemical library using quantitative high-throughput screening. Potency, µM (doses to about 115 µM), hits mostly inhibitors. AID 1347043, 2019. purified P. pyralis luciferase, luminescence, biochemical. 2.5% of 76,000 active. Luciferin 4-monooxygenase (Photinus pyralis), P08659; also: nearly all actives have a fitted effect of over 65% in size
Target sequence (P08659 whole entry, looked up): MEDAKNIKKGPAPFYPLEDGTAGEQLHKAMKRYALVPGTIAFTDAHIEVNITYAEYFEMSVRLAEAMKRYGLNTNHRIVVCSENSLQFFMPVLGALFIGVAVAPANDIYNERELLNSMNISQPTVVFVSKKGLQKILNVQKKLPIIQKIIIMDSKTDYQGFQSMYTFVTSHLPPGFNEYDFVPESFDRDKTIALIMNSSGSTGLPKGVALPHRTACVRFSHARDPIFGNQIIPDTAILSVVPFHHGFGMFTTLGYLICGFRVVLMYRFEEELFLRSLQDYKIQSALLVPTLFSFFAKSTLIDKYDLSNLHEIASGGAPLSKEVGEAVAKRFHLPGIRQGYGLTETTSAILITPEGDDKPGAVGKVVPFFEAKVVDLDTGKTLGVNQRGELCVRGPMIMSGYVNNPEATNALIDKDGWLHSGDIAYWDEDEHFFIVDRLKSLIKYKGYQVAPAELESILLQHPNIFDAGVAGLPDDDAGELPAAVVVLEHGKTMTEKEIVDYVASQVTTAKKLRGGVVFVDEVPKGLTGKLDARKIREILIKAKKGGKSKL
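Biochemical qHTS: compound (6-point titration) added to 10uM D-luciferin plus 10uM ATP in Tris acetate pH 7.5 buffer with Mg, Tween-20 and BSA, then purified enzyme at 10nM; light output imaged.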
HEK cytotox – Cytotoxic Profiling in HEK 293 Cell Line of Diverse Libraries Using Quantitative High-Throughput Screening | 6.6% of 94,000 active | HEK 293 viability, ATP luminescence (CellTiter-Glo), 48-72 h | Potency, µM (doses to about 115 µM), inactives show top-dose activity change, negative = cytotoxicity, hits mostly inhibitors; also: nearly all actives have a fitted effect of over 60% in size
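ATP-coupled CellTiter-Glo luminescence served as viability read-out, recorded 10 min after reagent addition at room temperature. HEK 293 cells, 250 cells/well, had been incubated with pintool-transferred compound for 48 or 72 hr at 37 degree Celsius.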
3T3 cytotox – Cytotoxic Profiling in NIH 3T3 Cell Line of Diverse Libraries Using Quantitative High-Throughput Screening; Potency, µM (top dose mostly 96.7 µM), inactives show at the top dose activity change, negative = cytotoxicity, usual class: inhibitors; 4.3% of 94,000 active; AID 1345082, 2018; NIH 3T3 viability, CellTiter-Glo ATP luminescence, 48-72 h; also: nearly all actives have a fitted effect of over 55% in size
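ATP-dependent luminescence (CellTiter-Glo) served as the viability signal for NIH 3T3 cells treated with compound for 48 or 72 hr at 37 °C.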
hNpr1 antagonist – Natriuretic polypeptide receptor (hNpr1) antagonism - Primary qHTS. Atrial natriuretic peptide receptor 1 (Homo sapiens), P16066. HEK293 hNpr1 GloSensor cGMP, ANP-stimulated luminescence. Potency, µM (top dose mostly 46.3 µM), for the others: at the top dose activity change, negative = inhibition, hits mostly inhibitors. 1.6% of 76,000 active. AID 1347048, 2019; calls by dose curve; also: nearly all actives have a fitted effect of over 60% in size
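Compound pre-incubated 30 min at room temperature on GloSensor-loaded HEK293 cells stably carrying hNpr1 and the pGS-40F cGMP biosensor. Stimulation uses hNppA at 0.1 nM final; luminescence is taken at baseline and 20 min post-agonist.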
An asterisk follows results filed as active; i = inactive; ? = inconclusive; . = no result given; [ ] = remark or other dose. Unless noted, calls follow the shape of the dose curve; as a rule, active = well fitted curve in the direction sought with a large enough effect; inconclusive = small, poorly fitted or top-dose-only effect, or another doubt; inactive = no such curve, though single readings can be large; an effect the other way counts as inactive or inconclusive. % is scaled to controls: 0 for no effect and ±100 for the full control effect; potency is read from the fitted curve at half-maximal effect.

SMILES | Luciferase inh | HEK cytotox | 3T3 cytotox | hNpr1 antagonist
O[C@H]1CC[C@@H](Cc2cc(-c3ccccc3)on2)O[C@@H]1CNC1CCCCC1 | i | 100µM* | ? | -22%[70.6 µM]
CC(=O)NCCc1ncc(C)n1C1CCCCCC1 | i | -7% | ? | 2%
O=C(c1cc2ccccc2[nH]1)N1CCC2(CCCCO2)CC1 | ? | ? | -10% | 5%
COc1ccc(-c2ccccc2NC(=O)C2CCCN(Cc3ccc(F)c(F)c3)C2)cc1 (centres undefined) | i | -16% | -4% | 1%
CCCN(C)C(=O)c1csc(N2CCN(c3cccc(Cl)c3)CC2)n1 | i | 32µM* | ? | ?
COCCC1(NC(=O)NC2CCCCC2)CCN(S(C)(=O)=O)CC1 | . | i | 4% | .
Cn1ncc2c(C(=O)NCc3cccc(Cl)c3)cc(-c3ccc(F)cc3)nc21 | . | 35µM* | ? | .
COc1ccc(NC(=O)[C@@H]2C[C@@H](c3cccc(C(F)(F)F)c3)N(C)C2)cc1OC | i | ? | ? | -22%[70.6 µM]
CC(=O)N1CCN(C(=O)c2ccc3nnc(-c4cc[nH]c4)n3c2)CC1 | . | 3% | 0% | .
O=C1CC(c2ccccc2)N(C(=O)CNC(=O)c2[nH]nc3c2CCc2ccccc2-3)CCCCCCN1 (centres undefined) | i | ? | -42% | -19%
COc1ccccc1-c1cccc(CN2CCC(NC(=O)Nc3ccc(C)c(F)c3)CC2)c1 | . | 10µM* | 20µM* | .
COCCn1c(=O)c2c(n1Cc1ccccc1)CN(C(=O)COc1ccccc1)CC2 | i | i | 22µM* | -2%[70.6 µM]
COc1ccccc1Cn1c(-c2cccc(Cl)c2)nc(C)c(CCO)c1=O | i | ? | ? | 0%
O=C(c1ccccc1Cl)N1CCc2nc(-c3ccccc3)nc(-c3ccc(Cl)cc3)c2C1 | i | ? | ? | -20%
CC(C)n1cc(-c2cc(C(=O)N(C)Cc3cccnc3)c3cc(F)ccc3n2)cn1 | 35µM* | ? | -19% | -2%
Cc1nc2n(c1C(=O)Nc1cc(-c3ccc(F)cc3)[nH]n1)CCC(Nc1ccc(F)cc1)C2 (centres undefined) | ? | ? | 32µM* | -18%
Cc1ccc(Nc2ccnc(N3CCCC(C(=O)NCC4CCCCCC4)C3)n2)cc1 (centres undefined) | . | 28µM* | ? | .
CCOc1cccc(-c2nc(C(=O)NCc3ccccc3)cs2)c1 | i | ? | ? | ?
CCCCCNC(=O)C1CCCN1C(=O)c1cccc(-c2cccc(OC)c2)c1 (centres undefined) | . | 100µM* | ? | .
COCC1CCN(Cc2cc3ccc(OC)cc3nc2-c2cccc(C)c2)C1 (centres undefined) | ? | ? | ? | 2%
COc1cccc(CN2CCNc3cc(-c4ccccc4)ncc3C2)c1 | 40µM* | ? | ? | -1%[70.6 µM]
CC1(c2ccccc2)N(Cc2ccc(O)cc2)C(=O)OC12CCN(CC1CC1)CC2 (centres undefined) | i | ? | 79µM* | -8%[70.6 µM]
O=C(NCCc1ccccc1)c1cc(-c2ccsc2)c2nncn2n1 | . | 40µM* | ? | .
Cc1ccc(NC(=O)N2Cc3[nH]cnc3C[C@H]2c2nc(-c3ccc(C)cc3)no2)cc1 | 32µM* | ? | 100µM* | -23%[70.6 µM]
O=C(c1ccccc1)N1CCCC(C(=O)N2CCC(N3CCOC3=O)CC2)C1 (centres undefined) | . | 0% | -11% | .
SMILES | Luciferase inh | HEK cytotox | 3T3 cytotox | hNpr1 antagonist
CN1CCCN(S(=O)(=O)c2cccc(Br)c2)c2ccccc21 | i | 40µM* | ? | -23%
COC1CCN(C(=O)c2ccnc(-c3nnc4ccc(Nc5ccccc5)nn34)c2)CC1 | i | 89µM* | ? | -1%[70.6 µM]
CC(C)CNC(=O)N1CC(Oc2ccccc2-c2nc(-c3ccccc3)no2)C1 | ? | ? | ? | 0%
Cc1ccc(-c2noc(-c3nc(-c4cccnc4)no3)n2)cc1 | i | -1% | -6% | 0%
CCCCCC(=O)N1CCC2(CC1)[C@H](C(=O)OCC)[C@@H](O)C(=O)N2Cc1ccccc1 | . | 0% | ? | .
Cc1noc(C)c1C(=O)NC1CCN(c2ccc3nnc(C4CC4)n3n2)C1 (centres undefined) | . | 2% | -21% | .
Cc1nc(C2CC23CCN(S(=O)(=O)c2c(C)noc2C)CC3)no1 (centres undefined) | . | -25% | ? | .
CCn1ccc(C(=O)N2CC(N(C)Cc3cccnc3)C2)n1 | . | 2% | -15% | .
O=[S+]([O-])(Nc1ccccc1)c1ccc2c(c1)OCCN(Cc1ccccn1)C2 | i | 71µM* | ? | -24%[70.6 µM]
CC(C)(C)c1cnc([C@@H]2COCCN2CC2CC2)[nH]1 | i | -3%[230 µM] | -11%[230 µM] | 2%[70.6 µM]
O=C(Nc1cccc(C(F)(F)F)c1)N[C@H]1CO[C@H]2[C@@H]1OC[C@@H]2n1nnnc1Oc1ccccc1 | i | i | -1% | 0%
COc1ccc(C(=O)N2CCc3ccc(C(=O)NCc4cccc(OC)c4)cc32)cc1 | i | 79µM* | ? | 2%
Cc1cc(F)ccc1OC1CN(Cc2ccc(F)cc2)C1 | i | ? | ? | 0%[70.6 µM]
O=C(NCc1cccc(F)c1)c1nc2c(o1)CCN(Cc1cccc(Cl)c1)CC2 | i | ? | ? | ?
Clc1ccc(-c2cnc([C@@H]3COCCN3Cc3cnc[nH]3)[nH]2)cc1 | i | -22%[172 µM] | -18%[138 µM] | 3%[70.6 µM]
FC(F)(F)c1ccc2nc([C@H]3CCN(C4CCCCC4)C3)[nH]c2c1 | 56µM* | ? | 89µM* | -2%[70.6 µM]
O=C(C[C@@H]1CCNC[C@@H]1Cc1cc(CSc2ccccc2)on1)NC1CCCCC1 | i | 89µM* | 100µM* | -4%[70.6 µM]
O=C(NC1CC1)C1CCN(C(=O)c2ccc(-c3cncnc3)cc2)CC1 | . | 1% | -21% | .
COc1ccc(-n2c(=O)c3c(n2Cc2ccccc2)CN(C(=O)COc2ccccc2)CC3)cc1 | i | -7% | 40µM* | -3%
COCCNC(=O)c1cc(C(C)(C)C)nc2c1cnn2C | . | ? | -26%[138 µM] | .
Cn1nc(-c2cccc(F)c2)c(N2CCCCC2)c1NC(=O)c1ccccc1F | . | 40µM* | 40µM* | .
COc1cccc(CN(C)C(C)c2cccs2)c1 (centres undefined) | i | -27%[172 µM] | -10%[138 µM] | 0%[70.6 µM]
CC(C)(C)c1nnc2ccc(C(=O)NCCc3ccc(Cl)cc3)cn12 | . | -6% | -20% | .
COC(=O)C1=C(C)N=C2SC=C(CC(=O)NCCc3ccccc3)N2C1c1cccc(OC)c1 (centres undefined) | i | 45µM* | ? | -16%
